According to PubChem BioAssay:
Results with a measured potency or affinity are listed apart. Records with an inconclusive call do not appear. Calls of active or inactive are those of the source.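 The calls were made as follows, unless noted: active = a fitted half-maximal concentration no higher than twice the top valid tested dose, with signal falling as cells die; inconclusive = flat curve between -70% and -30%, or poor fit; inactive = the rest, including signal rising instead of falling.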

Columns and labels:
[1] = Cryptococcus neoformans growth inhibition, dose response, Alamar Blue, cherry-picks (AID 686998;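 active = falling signal with fitted half-maximal potency no higher than twice the top valid tested dose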)
[2] = inducers of Cryptococcus neoformans cell lysis, dose response, AK release luminescence, cherry-picks (AID 687000;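 active = fitted dose curve reaches 40% lysis signal rise at or below the highest valid concentration tested for that sample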;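 also: luminescent detection of adenylate kinase leaking from lysed yeast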)
[3] = HepG2 cell cytotoxicity, dose response, cytotoxicity control, cherry-picks, set 2 (AID 687002;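 active = a dose-response fit showing signal loss, with half-maximal concentration no higher than twice the top tested dose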)
[4] = HeLa cell cytotoxicity, dose response, cytotoxicity control, ATP luminescence, cherry-pick samples (AID 687004)

Measured: outcome

CCCN1C[C@H](C)[C@@H](OC)CN(C)C(=O)c2cc(NC(=O)c3cccc(F)c3)ccc2OC[C@H]1C
inactive: all assays above

CN1CCN(C(=O)C[C@@H]2CC[C@H]3[C@@H](COC[C@H](O)CN3C(=O)Cc3ccccc3)O2)CC1
inactive: all assays above

CN1C(=O)N[C@@H]2c3ccccc3O[C@@]1(C)[C@@H]2COC(=O)c1ccccc1
inactive: all assays above

CO[C@@H]1CN(C)C(=O)c2ccc(NC(=O)Nc3ccccc3)cc2OC[C@H](C)N(C(C)=O)C[C@H]1C
inactive: all assays above

COc1ccc(S(=O)(=O)Nc2ccc3c(c2)C(=O)N([C@H](C)CO)C[C@@H](C)[C@@H](CN(C)C(=O)Nc2ccccc2)O3)cc1
inactive: all assays above

COCC(=O)Nc1ccc2c(c1)C(=O)N(C)C[C@@H](OC)[C@H](C)CN(Cc1ccccc1)[C@@H](C)CO2
inactive: all assays above

C[C@H](CO)N1C[C@H](C)[C@@H](CN(C)C(=O)Nc2cccc3ccccc23)Oc2c(cccc2N(C)C)C1=O
inactive: all assays above

C[C@@H]1CN([C@H](C)CO)C(=O)c2cc(N(C)C)ccc2O[C@@H]1CN(C)C(=O)Nc1ccc(C(F)(F)F)cc1
inactive: all assays above

O=C(C[C@@H]1CC[C@H]2[C@@H](COC[C@@H](O)CN2Cc2ccc(Cl)cc2)O1)NCc1cccc(F)c1
inactive: all assays above

COc1ccc(CN(C)C[C@@H]2OCCCC[C@H](C)Oc3ccc(N(C)C)cc3C(=O)N([C@H](C)CO)C[C@@H]2C)cc1
inactive: all assays above

CC(C)NC(=O)N(C)C[C@H]1OCCCC[C@@H](C)Oc2ccc(NC(=O)c3ccccc3)cc2C(=O)N([C@@H](C)CO)C[C@@H]1C
inactive: all assays above

Cc1ccc(C)c(NC(=O)C2(C)CCCN2C(=O)C(C)C)c1 (configuration not stated)
inactive: all assays above

CC(C)C#Cc1ccc2c(c1)O[C@H](CN(C)C(=O)Cc1ccccn1)[C@H](C)CN([C@H](C)CO)S2(=O)=O
inactive: all assays above

C[C@@H]1CN([C@@H](C)CO)C(=O)c2cccc(NC(=O)C3CC3)c2O[C@@H]1CN(C)C
inactive: all assays above

CC(C)CC#Cc1cnc2c(c1)C(=O)N([C@H](C)CO)C[C@@H](C)[C@@H](CN(C)C(=O)c1ccc3c(c1)OCO3)O2
inactive: all assays above

C[C@@H]1CN([C@@H](C)CO)S(=O)(=O)c2ccc(C#Cc3ccc(F)cc3)cc2O[C@H]1CN(C)C(=O)NC1CCCC1
inactive: all assays above

C[C@@H]1CN([C@@H](C)CO)C(=O)c2cc(NC(=O)CCN3CCOCC3)ccc2O[C@@H]1CN(C)Cc1ccc(C(=O)O)cc1
inactive: all assays above

COc1ccc(-n2ncc3c(SCC(=O)OC(C)C)ncnc32)cc1
inactive: all assays above

CO[C@@H]1CN(C)C(=O)c2cc(NS(=O)(=O)C3CCCCC3)ccc2OC[C@H](C)NC[C@@H]1C
inactive: all assays above

COc1cccc(S(=O)(=O)N(C)C[C@H]2OCc3cnnn3CCCC(=O)N([C@H](C)CO)C[C@H]2C)c1
inactive: all assays above

O=C(C[C@H]1C=C[C@H](NC(=O)Nc2cc(F)ccc2F)[C@@H](CO)O1)NCCCN1CCOCC1
inactive: all assays above

CCCNC(=O)N(C)C[C@@H]1Oc2ncc(C#CCc3ccccc3)cc2C(=O)N([C@@H](C)CO)C[C@@H]1C
inactive: all assays above

C[C@H]1CN([C@@H](C)CO)C(=O)Cc2cc(NC(=O)CCCCCC(=O)Nc3ccccc3N)ccc2O[C@H]1CN(C)C(=O)Nc1ccccc1
inactive: all assays above

CCCCN1CCCCC1C(=O)Nc1c(C)cccc1C (configuration not stated)
inactive: all assays above

Cc1cccc(C)c1NC(=O)CNC(=O)C(C)N1CCCCC1 (configuration not stated)
inactive: all assays above

COc1ccc(OC(C)C(=O)NC(C)c2ccccc2)cc1 (configuration not stated)
inactive: all assays above

CC(C)NC(=O)Nc1cccc2c1O[C@H](CN(C)C)[C@H](C)CN([C@H](C)CO)C2=O
inactive: all assays above

Cc1cc(C)c(NC(=O)C2CCCN2C)c(C)c1 (configuration not stated)
inactive: all assays above

C[C@H]1CN([C@@H](C)CO)C(=O)c2cccc(NS(=O)(=O)c3cn(C)cn3)c2O[C@@H]1CN(C)CC1CCCCC1
inactive: all assays above

C[C@@H]1CN([C@@H](C)CO)C(=O)Cc2cc(NC(=O)Nc3cccc4ccccc34)ccc2O[C@@H]1CN(C)Cc1ccc(C(=O)O)cc1
inactive: all assays above

COc1ccc(NC(=O)Nc2ccc3c(c2)C(=O)N([C@H](C)CO)C[C@@H](C)[C@H](CN(C)S(=O)(=O)c2ccc(Cl)cc2)OCCCC[C@@H](C)O3)cc1
inactive: all assays above

Cc1noc(C)c1S(=O)(=O)Nc1ccc2c(c1)CC(=O)N([C@@H](C)CO)C[C@H](C)[C@@H](CN(C)S(=O)(=O)c1cn(C)cn1)O2
inactive: all assays above

COc1ccccc1CNC(=O)C[C@@H]1C[C@@H]2c3cc(NC(=O)Nc4ccccc4F)ccc3O[C@@H]2[C@H](CO)O1
inactive: all assays above

Cc1cc(C(=O)Nc2ccc3c(c2)C(=O)N(C)[C@H]2CC[C@@H](CC(=O)N[C@@H](C)c4ccccc4)O[C@H]2CO3)no1
inactive: all assays above

C[C@@H]1CN([C@H](C)CO)C(=O)c2cccc(NC(=O)C3CC3)c2O[C@H]1CN(C)Cc1ccc(C(=O)O)cc1
inactive: all assays above

CCCNC(=O)Nc1ccc2c(c1)C(=O)N(C)C[C@H](OC)[C@@H](C)CN(C(=O)CC)[C@@H](C)CO2
inactive: all assays above

CC=Cc1ccc2n(c1=O)C[C@H]1[C@H](CO)[C@@H](C(=O)N3CCOCC3)N(CC3CC3)[C@@H]21 (mixture of isomers)
inactive: all assays above

CN1CCN(C(=O)CN(c2ccc(I)cc2)S(=O)(=O)c2ccccc2)CC1
inactive: all assays above

C[C@@H]1CCCCO[C@H](CN(C)C(=O)Nc2ccc(F)cc2)[C@H](C)CN([C@@H](C)CO)C(=O)c2cc(NS(=O)(=O)c3ccc(Cl)cc3)ccc2O1
inactive: all assays above

CN1C(=O)c2cc(NS(=O)(=O)c3cccc(F)c3)ccc2OC[C@H]2O[C@H](CC(=O)O)CC[C@H]21
inactive: all assays above

O=C(C[C@H]1C[C@H]2c3cc(NC(=O)C4CCC4)ccc3O[C@H]2[C@@H](CO)O1)NCc1cccc(F)c1
inactive: all assays above

C[C@H](CO)N1C[C@H](C)[C@H](CN(C)CC2CCCCC2)Oc2ccc(NC(=O)Nc3ccc4c(c3)OCO4)cc2C1=O
inactive: all assays above

CN1C(=O)c2cc(NC(=O)NC3CCCC3)ccc2OC[C@H]2O[C@@H](CC(=O)NCC3CC3)CC[C@@H]21
inactive: all assays above

Cc1ccc(N(CC(N)=O)S(=O)(=O)c2ccc(F)cc2)cc1
inactive: all assays above

CNC(=O)C[C@@H]1CC[C@@H]2[C@H](COC[C@H](O)CN2S(=O)(=O)c2cccc(Cl)c2)O1
inactive: all assays above

COCC#Cc1cnc2c(c1)C(=O)N([C@H](C)CO)C[C@H](C)[C@H](CN(C)C(=O)C1CC1)O2
inactive: all assays above

O=C(NCc1ccc(F)cc1)C1C2C=CC3(CN(Cc4cccnc4)C(=O)C13)O2 (configuration not stated)
inactive: all assays above

C[C@@H]1CN([C@H](C)CO)C(=O)c2cc(NS(=O)(=O)c3cn(C)cn3)ccc2O[C@H]1CN(C)C(=O)Nc1cccc2ccccc12
inactive: all assays above

O=C(CSc1ncnc2c1cnn2-c1ccc(Cl)cc1)NCc1ccc2c(c1)OCO2
inactive: all assays above

CO[C@H]1CN(C)C(=O)c2ccc(NC(C)=O)cc2OC[C@H](C)N(C(=O)c2ccncc2)C[C@@H]1C
inactive: all assays above

C[C@H]1CCCCO[C@@H](CN(C)C(=O)c2ccccc2)[C@@H](C)CN([C@@H](C)CO)C(=O)c2cc(NC(=O)c3ccncc3)ccc2O1
inactive: all assays above

CCC(=O)N1[C@H](CO)[C@H](c2ccccc2)[C@@H]1CN(CC)C(=O)c1cccc(F)c1
inactive: all assays above

CCC(C)(C(=O)Nc1ccccc1C)N(C(=O)CNC(C)=O)c1ccc(C)cc1 (configuration not stated)
inactive: all assays above
